Structures can show the parent of a compound that is named as a salt.
Each compound was assayed on Danio rerio larvae Tg(actc1b:ZsGreen-LC3), 3 dpf (assay: LC3 puncta relative area vs vehicle, without NH4Cl (log2 fold change); higher = more autophagosomes). Conditions: 10 µM; treatment time 16 h; NH4Cl: none.
Description: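 Transgenic Tg(actc1b:ZsGreen-map1lc3) zebrafish larvae (2 dpf) were treated for 16 h with Tocris library compounds at 10 µM (n = 12 larvae per compound). Skeletal-muscle LC3 puncta area relative to body area was measured by high-content confocal imaging before and after 4 h of 100 mM NH4Cl (autophagic flux), normalised to vehicle (DMSO), and reported as log2 fold change.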
With `NCC(O)(CS(=O)(=O)O)c1ccc(Cl)cc1` (stereo not given) [2-Hydroxysaclofen] the “LC3 puncta (log2)” value was 0.46. `Fc1ccc(C(c2ccc(F)cc2)N2CCN(C/C=C/c3ccccc3)CC2)cc1` [Flunarizine dihydrochloride] was tested, and the “LC3 puncta (log2)” value was 0.219. In the case of `COc1cc(C(=O)OCCCN2CCCN(CCCOC(=O)c3cc(OC)c(OC)c(OC)c3)CC2)cc(OC)c1OC` [Dilazep], the “LC3 puncta (log2)” value is reported as 0.175. With `CC1=C(/C=C/C(C)=C/C=C/C(C)=C/C(=O)O)C(C)(C)CCC1` [Retinoic acid] the “LC3 puncta (log2)” value was 0.44. For `CCN(CC)CCOc1ccc(Cc2ccccc2)cc1` [DPPE fumarate], the “LC3 puncta (log2)” value was 0.714. In the case of `NC(=O)c1cccc(N)c1` [3-Aminobenzamide], the “LC3 puncta (log2)” value is reported as 0.336. In the case of `O=c1nc2ccccc2c2n1CC(CN1CCN(c3ccccc3)CC1)N2` (stereo not given), the “LC3 puncta (log2)” value is reported as 0.0176. With `N[C@@H](CSS(=O)(=O)O)C(=O)O` [S-Sulfo-L-cysteine sodium salt] the “LC3 puncta (log2)” value was -0.101. In the case of `COc1ccc2[nH]c(I)c(CCNC(C)=O)c2c1` [2-Iodomelatonin], the “LC3 puncta (log2)” value is reported as 0.515. With `NC(C(=O)O)c1cc(O)cc(O)c1` (racemic) the “LC3 puncta (log2)” value was 0.194. For `COc1ccc([C@@H]2Sc3ccccc3N(CCN(C)C)C(=O)[C@@H]2OC(C)=O)cc1` [Diltiazem hydrochloride], the “LC3 puncta (log2)” value was 0.112. With `O=C(OCCN1CCCCC1)c1c[nH]c2ccccc12` the “LC3 puncta (log2)” value was 0.11. For `CC(C)NCC(O)COc1cccc2ccccc12` (stereo not given) [Propranolol hydrochloride], the “LC3 puncta (log2)” value was 0.0203. For `Cc1ccc2c(c1)c1c3n2CCNC3CCC1` (stereo not given) [Pirlindole mesylate], the “LC3 puncta (log2)” value was 0.028. For `COCCOC(=O)C1=C(C)NC(C)=C(C(=O)OC(C)C)C1c1cccc([N+](=O)[O-])c1` (stereo not given) [Nimodipine], the “LC3 puncta (log2)” value was 0.31. `CCC1(c2ccccc2)C(=O)NCNC1=O` [Primidone] was tested, and the “LC3 puncta (log2)” value was 0.333. With `O=C(/C=C/c1ccc(O)c(O)c1)O[C@H](Cc1ccc(O)c(O)c1)C(=O)O` [Rosmarinic acid] the “LC3 puncta (log2)” value was 0.0606. For `Cc1ccc(OCC(O)C(C)NC(C)C)c2c1CCC2` (stereo not given) [ICI 118,551 hydrochloride], the “LC3 puncta (log2)” value was -0.0345. In the case of `CC1=NN(c2ccccc2)C(=O)C1` [Edaravone], the “LC3 puncta (log2)” value is reported as 0.377. For `N[C@H](C(=O)O)c1cc(O)cc(O)c1`, the “LC3 puncta (log2)” value was 0.537. `N[C@H]1CCN(O)C1=O` was tested, and the “LC3 puncta (log2)” value was 0.0498. With `CNC(=O)c1cc2c(cn1)[nH]c1ccccc12` the “LC3 puncta (log2)” value was 0.13. With `O=C1CC2(CCCC2)CC(=O)N1CCNCC1COc2ccccc2O1` (stereo not given) the “LC3 puncta (log2)” value was 0.301. `O=[N+]([O-])c1cc2nc(O)c(O)nc2cc1[N+](=O)[O-]` was tested, and the “LC3 puncta (log2)” value was 0.0864. `N[C@H](C(=O)O)c1ccc(C(=O)O)c(O)c1` [(S)-4-Carboxy-3-hydroxyphenylglycine] was tested, and the “LC3 puncta (log2)” value was -0.331. With `CC1(C(=O)O)NCCc2cc(O)c(O)cc21` (stereo not given) [Salsolinol-1-carboxylic acid] the “LC3 puncta (log2)” value was 0.463. `CC(C)NC[C@H](O)COc1ccc(CC(N)=O)cc1` [(S)-(-)-Atenolol] was tested, and the “LC3 puncta (log2)” value was 0.12. For `CC(C)(Oc1ccc(Cl)cc1)C(=O)O` [Clofibric acid], the “LC3 puncta (log2)” value was 0.448. With `O=C(OCCN1CCOCC1)C1(c2ccccc2)CCCCC1` [PRE-084 hydrochloride] the “LC3 puncta (log2)” value was 0.215. `COc1ccc2[nH]c(-c3ccccc3)c(CCNC(C)=O)c2c1` [2-Phenylmelatonin] was tested, and the “LC3 puncta (log2)” value was 0.513. In the case of `CC(CCc1ccc(O)cc1)NCCc1ccc(O)c(O)c1` (stereo not given) [Dobutamine hydrochloride], the “LC3 puncta (log2)” value is reported as -0.094. For `NC(N)=NC(N)=Nc1cccc(Cl)c1` [m-Chlorophenylbiguanide hydrochloride], the “LC3 puncta (log2)” value was 0.136. For `NC(=O)CCCCn1ccc(NC(N)=NCC(F)(F)F)n1`, the “LC3 puncta (log2)” value was 0.486. `CN1CCN(C2=Cc3ccccc3Oc3ccc(Cl)cc32)CC1` was tested, and the “LC3 puncta (log2)” value was 0.742. `CC#CCOC(=O)C1=CCCN(C)C1` [Arecaidine but-2-ynyl ester tosylate] was tested, and the “LC3 puncta (log2)” value was 0.463. `CC(C)(C)NC[C@H](O)COc1nsnc1N1CCOCC1` [(S)-Timolol maleate] was tested, and the “LC3 puncta (log2)” value was 0.305. For `COC(=O)/C=C/c1cc(O)ccc1O` [Methyl 2,5-dihydroxycinnamate], the “LC3 puncta (log2)” value was 0.0626. For `NC(N)=Nc1ccc(Cl)cc1` [4-Chlorophenylguanidine hydrochloride], the “LC3 puncta (log2)” value was -0.45. With `CC(Cc1ccc(O)c(O)c1)(NN)C(=O)O` [(S)-(-)-Carbidopa] the “LC3 puncta (log2)” value was 0.0108. `CN(C)CCCn1cc(C2=C(c3c[nH]c4ccccc34)C(=O)NC2=O)c2ccccc21` was tested, and the “LC3 puncta (log2)” value was 0.584.

Source: the supplement of paper PMC12532568
